Where “and” joins values, the source holds several entries; their conditions need not be identical. Equal entries are not always repeated. About 79,000 compounds went through this panel and 15% of them were active in at least one assay; those are over-represented in the sample as a whole. Rule as the data show it: active = growth inhibition above about 70%; inactive = the rest.
Legend:
[1] = NCI Yeast Anticancer Drug Screen. Data for the rad50 strain (AID 155);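 also: 0% = growth of vehicle-only cultures of the same strain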; details: S. cerevisiae rad50 strain growth inhibition; at 50.0 µM; stronger effect = higher value
Method in brief: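 Cells are treated with compound, grown, and their growth is then scored against vehicle-only cultures of the same repair-deficient yeast strain.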

[2] = NCI Yeast Anticancer Drug Screen. Data for the mec2-1 strain (AID 157); details: S. cerevisiae mec2-1 strain, at 50.0 µM, stronger effect = higher value
Method in brief: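 Each compound was tested on mec2-1 yeast, a strain altered in DNA damage repair or cell cycle control. Growth inhibition is reported relative to vehicle.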

[3] = NCI Yeast Anticancer Drug Screen. Data for the sgs1 mgt1 strain (AID 161);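 also: 0% = growth of cultures given vehicle only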; details: S. cerevisiae sgs1 mgt1 strain, at 50.0 µM, stronger effect = higher value
Method in brief: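 Mutant yeast exposed to compound; growth scored against vehicle-only wells.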

[4] = NCI Yeast Anticancer Drug Screen. Data for the cln2 rad14 strain (AID 165);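 also: 0% = growth equal to vehicle treated cultures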; details: S. cerevisiae cln2 rad14 strain, at 50.0 µM, stronger effect = higher value
Method in brief: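 Test compounds were added to cln2 rad14 yeast cultures; inhibition of growth was then determined by comparison with vehicle treatment.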

[5] = NCI Yeast Anticancer Drug Screen. Data for the bub3 strain (AID 167); details: S. cerevisiae bub3 mutant strain, at 50.0 µM, stronger effect = higher value
Method in brief: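 Part of a panel of yeast mutants defective in DNA damage repair or cell cycle regulation. Each strain is grown with compound, and inhibition is calculated relative to solvent-treated cultures.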

[6] = NCI Yeast Anticancer Drug Screen. Data for the mlh1 rad18 strain (AID 175); details: S. cerevisiae mlh1 rad18 strain growth inhibition; at 50.0 µM; stronger effect = higher value
Method in brief: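 Inhibition values reflect reduced growth of mutant yeast versus vehicle-treated controls following compound exposure; the mutations affect DNA damage repair.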

Measured: growth inhibition

Oc1ccc[n+](Cc2ccccc2)c1
inactive: [1] -7.85% and -26.4% | [2] -24.1% and -43.9% | [3] -47.3% and -12.4% | [4] 7.35% and 24.6% | [5] -49.5% and -22.8% | [6] -21.8% and -11.4%

CCC(C(=O)O)C(=O)O.[NH-]CC[NH-].[Pt+2]
inactive: [1] -23.6% and -13.2% | [2] -8% and -3.95% | [3] -8.05% and -16.4% | [4] -29.4% and -13.5% | [5] 1.3% and 2% | [6] -10.8% and -24%

COc1ccc2c(=O)oc3c(OC)cc(CCN(C)C)c4c(=O)oc1c2c34
inactive: [1] 62.9% and -8.15% | [2] -0.55% and -23.4% | [3] 0.35% and -57.6% | [4] 4.3% and -24.4% | [5] 20.2% and -43.8% | [6] 25.4% and -30.3%

CC(C)(O)CN/C=C(\C(=O)OC(C)(C)C)N1C(=O)c2ccccc2C1=O
inactive: [1] 17.1% and -17% | [2] 3% and -6.7% | [3] 13.8% and -5.45% | [4] -39% and -11.5% | [5] -1.65% and -4.95% | [6] 2.8% and 17.6%

CCN(CC)CCCNC
inactive: [1] 6.2% and 26.6% | [2] -4.75% and 7.75% | [3] 3.2% and 3.7% | [4] 2.25% and -25.1% | [5] -9.6% and -4.5% | [6] 7.3% and 25.2%

COc1cc(C=O)ccc1O
inactive: [1] 0.2% and 12.1% | [2] -0.35% and 2.65% | [3] -5.95% and 15.9% | [4] 4.45% and 6.3% | [5] -1.9% and 13.4% | [6] 7.75% and 14.2%

CC(=O)Nc1ccc(C=O)cc1
inactive: [1] 13.1% and 25.1% | [2] 3.5% and 19.1% | [3] 14.8% and 24.1% | [4] -18.1% and 8.75% | [5] -4.15% and -9.2% | [6] 4.9% and 28%

C=CCSC1=NC(=O)C(CCCC)C(=O)N1C (stereo unspecified)
inactive: [1] 7.75% and -1.7% | [2] 2.65% and 7.25% | [3] 4.25% and 6.3% | [4] -35.5% and -24.9% | [5] -22% and 7.5% | [6] 10.8% and 7.5%

CC1OC(n2cnc3c(N)ncnc32)C(O)C1O (stereo unspecified)
inactive: [1] -3.75% and 14.4% | [2] 8.1% and -3.35% | [3] 2.5% and -12.4% | [4] -53.2% and 5.3% | [5] 0.85% and -1% | [6] -0.4% and -13.8%

COC1OC(COC(=O)NCCCCC(=O)C(F)(F)C(F)(F)C(F)(F)C(F)(F)C(F)(F)C(F)(F)C(F)(F)F)C(O)C(O)C1O (stereo unspecified)
inactive: [1] -34.9% and -29.9% | [2] -22.2% and -30.1% | [3] -10% and -11.4% | [4] -2.5% and -8.2% | [5] -18.4% and -26.4% | [6] -2.9% and -3.6%

O=C(CC(=O)c1cccnc1)NC(=O)c1ccccc1
inactive: [1] -1.05% and -34.5% | [2] -2.5% and -22.1% | [3] -1.35% and -4.05% | [4] 7.85% and 12.1% | [5] 3.9% and 7.6% | [6] -6% and -1.95%

CC1=C/C(=C(\c2cc(C)c(O)c(C(=O)O)c2)c2c(Cl)ccc(S(=O)(=O)O)c2Cl)C=C(C(=O)O)C1=O
inactive: [1] 25.6% and -15.2% | [2] 0.1% and -0.75% | [3] 22.8% and -4.2% | [4] 21.1% and -2.6% | [5] -3.05% and -7.4% | [6] 41.5% and -2.55%

O=C(NC(=O)C(C(=O)c1ccccc1)c1ccccc1)c1ccccc1 (stereo unspecified)
inactive: [1] -3.95% and 2.65% | [2] 2.1% and -1.35% | [3] -6.9% and -12.2% | [4] 0.15% and 9.9% | [5] 5.6% and -4.05% | [6] -5.05% and -6.25%

COC12C=CC(CC1)C(C)(C)C2O (stereo unspecified)
inactive: [1] 7.6% and 0.25% | [2] -0.75% and -7.75% | [3] -1.55% and -2.25% | [4] -11% and -14.2% | [5] 7.85% and 14.7% | [6] 4.25% and 1.9%

CCCCOC(=O)c1ccc(O)cc1
inactive: [1] 25.4% and 23% | [2] -2.95% and -1.8% | [3] 8.7% and -6.55% | [4] 3.55% and -11.2% | [5] 8.75% and 33.6% | [6] 23.4% and 48%

OC1COCOC1C1OCOCC1O (stereo unspecified)
inactive: [1] 11.2% and -5.6% | [2] -2.7% and -8.35% | [3] 2.3% and 19.4% | [4] -18.2% and -29% | [5] -1.9% and -4.2% | [6] -5.6% and -0.85%

CSCCC(N)C(=O)NCC(=O)O (stereo unspecified)
inactive: [1] -13.8% and -37.5% | [2] -22.9% and -23.1% | [3] -10.8% and 1.4% | [4] 2.9% and -35.9% | [5] -16.1% and -12% | [6] -11.4% and -8.65%

Nc1ccc2nc[nH]c2c1
inactive: [1] -15.3% and 18.9% | [2] -7.6% and -4.65% | [3] -7.55% and -18.6% | [4] 14.7% and 16.6% | [5] 2.25% and -1% | [6] -0.9% and 14.3%

CCOC(=O)C(=Cc1ccco1)C(=O)OCC
inactive: [1] 38.5% and 10.2% | [2] 37.1% and -24.6% | [3] 7.75% and -0.5% | [4] 23.8% and 8.8% | [5] -4.65% and -9.25% | [6] 19.8% and -19.1%

COC(=O)C(Cc1ccccc1)NC(=O)C(CNC(=O)OCc1ccccc1)C(=O)OCc1ccccc1 (stereo unspecified)
inactive: [1] 16.2% and -13.2% | [2] -5.6% and -6.65% | [3] -1.9% and -8.85% | [4] 0.65% and -3.55% | [5] -3.5% and -20.5% | [6] -11.1% and -10.2%

O=c1c(I)c[nH]cc1I
inactive: [1] -12.1% and -3.2% | [2] -15.9% and 14.1% | [3] -24.1% and 4.45% | [4] 3.35% and 22.6% | [5] -9.4% and 15.7% | [6] 22.2% and 14.8%
